# Compound activity as filed in PubChem.
# An excerpt weighted towards active compounds, which were near 3.5% of everything screened.
# mHTT CaM bind: inhibitors of human mutant huntingtin-calmodulin interaction | P42858 | 3.6% of 190,000 active | AlphaScreen His-mHTT/GST-CaM binding, luminescence | inhibition, % at 15 µM;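 further: 0% = both proteins with DMSO and 100% = one protein alone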
# Pf apPOL inh: Pf-apPOL DNA polymerase inhibition | Recombinant Pf-apPOL, molecular beacon fluorescence, 1.5 h | inhibition, % at 10 µM | 0.25% of 210,000 active | AID 1794808
# An asterisk follows results filed as active; · = not tested or not shown. No stated cut-off is given here; in the data, active means inhibition above about 50%; inactive means the rest.
SMILES,mHTT CaM bind,Pf apPOL inh
CCC1CCCCN1C(=O)c1nn(-c2cc(OC)cc(OC)c2)c(=O)c2ccccc12 (configuration not stated),24,3
O=[N+]([O-])c1cc([N+](=O)[O-])c2cccnc2c1Nc1ccccc1,13,-3
CCOC(=O)N1CCN(C(=O)c2cn(CC(O)c3ccccc3)nn2)CC1 (configuration not stated),-14,0
O=C(Nc1ccccc1)c1cnc(-c2ccc(F)cc2)nc1-c1ccncc1,6,44
COc1cccc(C(=O)NC(c2ccccc2)c2cc(Cl)c3cccnc3c2O)c1 (configuration not stated),54*,2
COCc1nn(CC2CC2)c2c1CN(C(=O)c1cccc(OC)c1)CC2,4,10
CCN(CC)Cc1c(O)ccc2c1OC(=Cc1cccc(Cl)c1)C2=O,53*,-2
Cc1cccc(NC(=O)CN2CCc3ccccc3C2C(=O)N2CCC(C)CC2)c1C (configuration not stated),4,-4
Cc1ccc(C)c(NC(=O)c2c(F)cccc2F)c1,-9,1
Cc1ccc2nc(-c3cccc([N+](=O)[O-])c3)[nH]c2c1,12,-3
CCCc1cc(C2CCCN2C(=O)CCc2ccccc2)no1 (configuration not stated),3,1
Cc1ccc(N2CC(NC(=O)c3c(F)cccc3F)CC2=O)cc1C (configuration not stated),-19,-11
O=C(Cc1ccccc1F)N1CCC(COc2ccccc2C(=O)N2CCCCC2)CC1,1,71*
O=C1NN(c2ccc(Br)cc2)C(=O)/C1=C/c1cc([N+](=O)[O-])ccc1Cl,89*,1
Cc1nc(N2CCC(C)CC2)c2c(C)c(C(=O)Nc3ccc(F)cc3)sc2n1,0,-4
COc1ccc(Cl)cc1NC(=O)CN1CCc2ccccc2C1C(=O)N1CCCCC1 (configuration not stated),64*,-4
O=C1C(=O)N(Cc2ccccc2)c2ccc(Br)cc21,48,5
COC(CNC(=O)c1ccc(N2CCCCCC2)c([N+](=O)[O-])c1)OC,12,-2
O=C1C(=Cc2ccc3c(c2)OCO3)Oc2c1ccc1c2CN(Cc2cccnc2)CO1,25,-168
CCN(CC)CCNC(=O)C1CCNCC1,2,1
O=C(C1CCCCC1)N1CCCC(c2ccnc(Nc3cccc(F)c3)n2)C1 (configuration not stated),72*,-3
Cc1ccccc1-c1ccc(CN2C(C(C)C)C(=O)N(Cc3cn(CCC4OCCO4)nn3)CCS2(=O)=O)cc1 (configuration not stated),71*,-5
NNc1nc(-c2ccccc2)cs1,58*,-8
